We go through six compounds from PubChem BioAssay (NCATS).

Records with an inconclusive call do not appear. Active and inactive are the calls of the source. Unless noted, the call rests on the fitted dose curve; in most records, active means well fitted curve in the direction sought with a large enough effect; inconclusive means small, poorly fitted or top-dose-only effect, or another doubt; inactive means no such curve, though single readings can be large; an effect the other way counts as inactive or inconclusive.

Experiment [1] can be described thus: AP1 Signaling Pathway (AID 357; active means well fitted curve in either direction with a large enough effect, not every such curve was filed as active;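 further: ME-180 reporter cells stimulated with EGF at its EC50 level; on the % scale 0 is the no-effect control and ±100 the full control effect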). An outline of the steps:
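Modulation of EGF-driven AP-1 transcription was assessed with a beta-lactamase reporter in ME-180 cells. Compound and EC50 EGF were co-incubated 5 hours at 37 °C before 2.5-hour CCF4 loading at room temperature and dual-emission reading.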

Experiment [2] has as its target Cytochrome P450 1A2 (Homo sapiens) (UniProt P05177). Description: p450-cyp1a2 (AID 410; calls by dose curve). An outline of the steps:
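Human CYP1A2 (20nM) demethylated Luciferin-ME at its Km (100uM) in 100mM KPO4. After 10 min compound preincubation, NADPH regeneration ran the reaction 60 min at room temperature. Luciferin was read by luminescence, normalized to 57 uM furafylline.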

The nature of experiment [3]: NFAT Signaling Pathway (AID 444; active means well fitted curve in either direction with a large enough effect, not every such curve was filed as active;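 further: carbachol stimulus at about its EC50 of 1 µM final; on the % scale 0 is the no-effect control and ±100 the full control effect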). To be noted: Jurkat NFAT-bla M1, carbachol, beta-lactamase ratio, 5 h; at 17.2 µM (top of the series) unless noted. An outline of the steps: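 Jurkat cells with NFAT-driven β-lactamase reporter and co-expressed M1 receptor, stimulated with carbachol (final 1 uM, ~EC50), compound titration, 5 h at 37 °C. CCF4 loaded 1 h at RT; 460/530 nm ratio gave %activity and AC50.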

Experiment [4] in a line: Stat Signaling Pathway (AID 446; active means well fitted curve in either direction with a large enough effect, not every such curve was filed as active;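 further: ME-180 cervical cancer cells given 40 pM IL-6 alongside compound; SIE-controlled beta-lactamase reporter measured as 460/530 nm FRET emission ratio; on the % scale 0 is the no-effect control and ±100 the full control effect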). In short, it runs like this: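 Reporter line: ME-180 cervical carcinoma, SIE-beta-lactamase. Treatment: compound with 40 pM IL-6, 5 hrs, 37 C, in low-serum OPTI-MEM with 10 mM HEPES pH 7.3. Detection: 460/530 nm fluorescence.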
The target in experiment [5] is Mitogen-activated protein kinase 10 (Mus musculus) (UniProt Q61831). Kind of experiment: JNK3 AlphaScreen Assay (AID 530; active means well fitted curve in either direction with a large enough effect, not every such curve was filed as active;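 further: kinase came from lysate of stimulated human HepG2 cells; signal reports phosphorylation of biotinylated GST-cJun 1-79 at Ser73 with 10 µM ATP; on the % scale 0 is the no-effect control and ±100 the full control effect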). An outline of the steps: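 qHTS format: compounds tested as titrations against IL-1beta/TNF-alpha-activated HepG2 lysate JNK3 with biotin-GST-cJun substrate and 10 uM ATP at room temperature. Loss of anti-phospho-cJun AlphaScreen signal indicates inhibition.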
Background: Alpha assays give light when donor and acceptor beads are brought close together.

Experiment [6] deals with 3',5'-cyclic-AMP phosphodiesterase 4B (Homo sapiens) (UniProt Q07343). Kind of experiment: qHTS Assay for Inhibitors of PDE-IV (AID 607; active means well fitted activation curve with a large enough effect in the main read-out, with a control signal flat, not every such curve was filed as active; further: % of control where 0% means no effect). In short, it runs like this: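 Cell-based read-out of cAMP via a modified cyclic nucleotide-gated channel and membrane potential dye (535/590 nm) in HEK293 cells expressing PDE4 endogenously. Compounds tested up to 22.9 uM final; 100 uM RO 20-1724 reference.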
Sequence of 3',5'-cyclic-AMP phosphodiesterase 4B (Homo sapiens) (Q07343 whole entry, looked up): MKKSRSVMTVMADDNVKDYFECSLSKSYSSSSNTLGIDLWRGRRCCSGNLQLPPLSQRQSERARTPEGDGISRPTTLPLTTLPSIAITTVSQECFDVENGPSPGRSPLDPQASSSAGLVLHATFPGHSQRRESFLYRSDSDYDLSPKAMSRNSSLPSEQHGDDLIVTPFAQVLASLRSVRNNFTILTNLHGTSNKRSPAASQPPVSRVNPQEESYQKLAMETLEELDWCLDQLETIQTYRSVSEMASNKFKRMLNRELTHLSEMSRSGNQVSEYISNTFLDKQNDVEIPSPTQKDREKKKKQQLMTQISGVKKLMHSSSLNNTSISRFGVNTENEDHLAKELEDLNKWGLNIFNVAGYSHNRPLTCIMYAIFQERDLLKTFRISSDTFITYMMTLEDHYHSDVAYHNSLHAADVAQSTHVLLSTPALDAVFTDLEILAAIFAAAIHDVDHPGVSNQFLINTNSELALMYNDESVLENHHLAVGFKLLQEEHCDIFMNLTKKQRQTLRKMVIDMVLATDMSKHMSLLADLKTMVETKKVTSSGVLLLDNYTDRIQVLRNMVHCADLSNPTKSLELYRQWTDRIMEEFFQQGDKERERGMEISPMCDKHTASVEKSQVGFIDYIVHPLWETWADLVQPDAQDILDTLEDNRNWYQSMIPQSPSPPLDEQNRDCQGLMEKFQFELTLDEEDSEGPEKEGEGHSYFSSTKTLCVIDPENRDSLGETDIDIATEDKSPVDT

Experiment [7] in a line: qHTS Assay for Lipid Storage Modulators (AID 1519; calls by dose curve). The settings on record: Drosophila S3 cells, BODIPY lipid droplet/cell ratio, laser cytometry, cells loaded with oleic acid; for activity change, negative = inhibition: at 25.7 µM (top of the series). An outline of the steps:
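Cells seeded at 5,000 per well were treated with compounds over a concentration series and loaded with oleic acid (400 uM, as added). Lipid droplet fluorescence (488 nm excitation, 500-530 nm channel) was read by laser-scanning cytometry and normalized to 20 uM Triacsin C.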
On the technique in general: In qHTS, concentration-response curves come from the screen itself.

Experiment [8] deals with Ubiquitin carboxyl-terminal hydrolase 1 (Homo sapiens) (UniProt O94782). Description: Inhibitors of USP1/UAF1: Pilot qHTS (AID 504865).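 Further: rhodamine fluorescence freed from ubiquitin-rhodamine substrate followed over time; top concentration of the series differs between compounds; on the % scale 0 is the no-effect control and ±100 the full control effect; nearly all actives have a fitted effect of over 35% in size.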 An outline of the steps: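 USP1/UAF1 complex (1nM) preincubated with compound 15 min at room temperature, then Ub-Rho substrate (150nM final) added. Fluorescence read kinetically at 480/540 nm, 6 reads every 60 seconds. Buffer: 50mM HEPES pH 7.8, 0.5mM EDTA, 0.1 mg/ml BSA, 1mM TCEP, 0.01% Tween-20.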
Sequence of Ubiquitin carboxyl-terminal hydrolase 1 (Homo sapiens) (O94782 whole entry, looked up): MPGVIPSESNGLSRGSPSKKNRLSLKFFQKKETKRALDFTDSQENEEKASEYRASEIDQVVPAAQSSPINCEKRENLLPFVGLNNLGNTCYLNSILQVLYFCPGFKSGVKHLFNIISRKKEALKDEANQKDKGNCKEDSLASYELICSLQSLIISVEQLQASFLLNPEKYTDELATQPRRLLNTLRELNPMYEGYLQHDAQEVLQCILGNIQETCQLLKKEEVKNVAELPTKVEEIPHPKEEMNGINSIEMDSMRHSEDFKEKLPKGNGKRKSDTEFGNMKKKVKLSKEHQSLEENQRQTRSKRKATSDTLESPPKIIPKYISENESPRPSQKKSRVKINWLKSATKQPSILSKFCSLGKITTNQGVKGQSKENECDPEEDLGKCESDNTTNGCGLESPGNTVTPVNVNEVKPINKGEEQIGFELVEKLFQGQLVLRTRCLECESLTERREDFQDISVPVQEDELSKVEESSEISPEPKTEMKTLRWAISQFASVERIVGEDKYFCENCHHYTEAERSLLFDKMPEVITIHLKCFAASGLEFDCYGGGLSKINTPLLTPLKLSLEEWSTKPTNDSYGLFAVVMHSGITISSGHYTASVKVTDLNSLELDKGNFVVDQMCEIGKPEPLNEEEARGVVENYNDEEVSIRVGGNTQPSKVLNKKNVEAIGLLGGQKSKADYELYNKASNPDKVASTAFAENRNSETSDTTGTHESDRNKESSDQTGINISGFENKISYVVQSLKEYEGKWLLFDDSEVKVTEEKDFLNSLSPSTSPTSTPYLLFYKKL

Experiment [9] concerns the target ATP-dependent 6-phosphofructokinase (Trypanosoma brucei brucei) (UniProt O15648). Kind of experiment: qHTS Assay to Find Inhibitors of T. brucei phosphofructokinase: hit validation (AID 492961). Further: on the % scale 0 is the no-effect control and ±100 the full control effect. In short, it runs like this:
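Luminescence from ADP-Glo reports ADP generated as T. brucei PFK (1.25 nM) phosphorylates 0.5 mM fructose-6-phosphate using 0.1 mM ATP. Reactions ran 45 min at room temperature, pH 8.0.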

Experiment [10] deals with Luciferin 4-monooxygenase (Photinus pyralis) (UniProt P08659). Kind of experiment: Biochemical firefly luciferase enzyme assay for NPC (AID 624030).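 Further: purified P. pyralis luciferase at 10 nM with luciferin and ATP substrate; 0% = DMSO and -100% = full luciferase inhibition by PTC124 control; nearly all actives have a fitted effect of over 70% in size.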 In short, it runs like this:
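Purified P. pyralis luciferase at 10 nM in 50 mM Tris Acetate (final), luminescence read within 5 minutes of enzyme addition to compounds. Activity normalised to PTC124 versus DMSO; concentration-response curves classed by r2, magnitude and activity.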

Experiment [11] is described as follows: qHTS profiling for inhibitors of Plasmodium falciparum proliferation (AID 504749).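 Further: 0% = DMSO vehicle and full inhibition = artemisinin control; nearly all actives have a fitted effect of over 60% in size.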 To be noted: P. falciparum in erythrocytes, SYBR Green DNA, 72 h, at 12.8 µM (top of the series). An outline of the steps:
(§1)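 Readout was DNA-dye fluorescence from lysed cultures, ex 485/em 535 nm. Parasitized red cells had grown 72 h with compound; data scaled between 0.29 uM artemisinin and DMSO wells and corrected using vehicle-only plates.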

For the next experiment, the system named is 3D7. The description is as above. The settings on record: P. falciparum in erythrocytes, SYBR Green DNA, 72 h; series mostly up to 12.8 µM. An outline of the steps:
as §1

The next experiment relates to C2A. Described as above. To be noted: P. falciparum in erythrocytes, SYBR Green DNA, 72 h; series mostly up to 12.8 µM. An outline of the steps: as §1
In the next experiment the test system is CP217. Described as above. The settings on record: P. falciparum in erythrocytes, SYBR Green DNA, 72 h; series mostly up to 12.8 µM. An outline of the steps:
as §1

The subject of a further experiment is CP250. Described as above. To be noted: P. falciparum in erythrocytes, SYBR Green DNA, 72 h; series mostly up to 12.8 µM. In short, it runs like this: as §1
The subject of the next experiment is FAB9. The description is as above. To be noted: P. falciparum in erythrocytes, SYBR Green DNA, 72 h; series mostly up to 12.8 µM. An outline of the steps:
as §1

The next experiment has as its system JCK. Described as above. To be noted: P. falciparum in erythrocytes, SYBR Green DNA, 72 h; series mostly up to 12.8 µM. In short, it runs like this: as §1
A further experiment concerns PC49. The description is as above. The settings on record: P. falciparum in erythrocytes, SYBR Green DNA, 72 h; series mostly up to 12.8 µM. An outline of the steps:
as §1

Where [12] appears, read: measured here: cell count channel max response.
The mark [13] stands for this setting: measured here: lipid channel max response.

Sequence of Cytochrome P450 1A2 (Homo sapiens) (P05177 whole entry, looked up): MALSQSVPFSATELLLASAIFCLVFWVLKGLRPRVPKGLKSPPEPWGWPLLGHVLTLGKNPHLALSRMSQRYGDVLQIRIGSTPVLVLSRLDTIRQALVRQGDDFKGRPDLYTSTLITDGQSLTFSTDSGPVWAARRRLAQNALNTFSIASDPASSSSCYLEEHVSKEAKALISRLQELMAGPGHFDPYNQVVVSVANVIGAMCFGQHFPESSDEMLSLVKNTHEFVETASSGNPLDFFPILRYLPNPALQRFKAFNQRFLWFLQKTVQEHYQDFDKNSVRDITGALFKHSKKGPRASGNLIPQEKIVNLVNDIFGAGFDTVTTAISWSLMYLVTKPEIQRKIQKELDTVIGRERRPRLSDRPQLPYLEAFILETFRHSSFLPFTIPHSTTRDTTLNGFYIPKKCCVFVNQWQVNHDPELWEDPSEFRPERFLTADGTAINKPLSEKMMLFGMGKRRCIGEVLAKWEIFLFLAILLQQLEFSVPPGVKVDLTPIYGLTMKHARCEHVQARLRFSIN
Sequence of Luciferin 4-monooxygenase (Photinus pyralis) (P08659 whole entry, looked up): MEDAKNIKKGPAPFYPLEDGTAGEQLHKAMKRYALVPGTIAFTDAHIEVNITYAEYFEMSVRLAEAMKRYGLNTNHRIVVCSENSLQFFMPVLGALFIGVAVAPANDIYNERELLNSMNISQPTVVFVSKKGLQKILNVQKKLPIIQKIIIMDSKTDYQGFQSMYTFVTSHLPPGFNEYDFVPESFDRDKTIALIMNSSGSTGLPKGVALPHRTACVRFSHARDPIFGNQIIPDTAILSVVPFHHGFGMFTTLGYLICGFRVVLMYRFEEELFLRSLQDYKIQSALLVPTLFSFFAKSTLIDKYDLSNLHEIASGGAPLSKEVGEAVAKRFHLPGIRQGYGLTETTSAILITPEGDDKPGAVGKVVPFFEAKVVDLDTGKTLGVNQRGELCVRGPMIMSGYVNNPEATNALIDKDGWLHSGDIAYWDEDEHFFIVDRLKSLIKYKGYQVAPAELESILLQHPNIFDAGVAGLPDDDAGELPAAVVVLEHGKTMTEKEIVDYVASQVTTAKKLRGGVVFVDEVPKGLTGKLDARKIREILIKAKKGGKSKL
Sequence of ATP-dependent 6-phosphofructokinase (Trypanosoma brucei brucei) (O15648 whole entry, looked up): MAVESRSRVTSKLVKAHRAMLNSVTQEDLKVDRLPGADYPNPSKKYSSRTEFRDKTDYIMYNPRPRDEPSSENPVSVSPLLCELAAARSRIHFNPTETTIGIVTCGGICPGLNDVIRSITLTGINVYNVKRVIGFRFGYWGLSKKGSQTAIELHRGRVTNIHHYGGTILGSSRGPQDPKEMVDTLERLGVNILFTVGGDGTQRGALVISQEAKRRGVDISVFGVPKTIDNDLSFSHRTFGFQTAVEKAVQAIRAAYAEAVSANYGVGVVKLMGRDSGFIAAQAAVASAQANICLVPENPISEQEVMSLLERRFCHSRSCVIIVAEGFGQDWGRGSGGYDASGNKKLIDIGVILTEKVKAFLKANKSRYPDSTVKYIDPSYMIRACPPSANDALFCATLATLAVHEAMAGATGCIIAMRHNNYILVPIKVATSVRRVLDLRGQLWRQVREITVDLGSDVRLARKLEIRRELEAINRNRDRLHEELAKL

As for `CC(=O)[C@H]1CC[C@@H]2[C@H]3CC=C4C[C@@H](O)CC[C@]4(C)[C@H]3CC[C@]12C`, the call in experiment [1], in experiment [4] and in experiment [6] was inactive. The Potency entry in experiment [2], in experiment [5] and in experiment [8] was “inactive” each time. The figures for the activity change, negative = inhibition in experiment [3] and in experiment [7] were 3.47% (inactive) and -2.95% (inactive), respectively. Besides, the max response in experiment [7] (setting [12]) is -11.5%; in [7] (setting [13]), -15.2%.
For `C=N[C@H](C(=O)N[C@@H]1C(=O)N2[C@@H]1SC(C)(C)[C@@H]2C(=O)O)c1ccccc1`, the result in experiment [1], in [4] and in [6] was inactive. The Potency entry in experiment [2] and in experiment [8] was “inactive” in each case. In addition, the activity change, negative = inhibition in [3] is -0.342% (inactive); in [7], -2.09% (inactive). The max response in experiment [7] (setting [12]) is -2.49%; in experiment [7] (setting [13]), -4.08%.
On to `CC1(C)S[C@@H]2[C@H](NC(=O)C(N)c3ccccc3)C(=O)N2[C@H]1C(=O)O` (some centres undefined), for which the result in [1], in experiment [4] and in experiment [6] was inactive. Moreover, the Potency entry in experiment [2], in experiment [5] and in experiment [8] was “inactive” in each case. Moreover, the values for the activity change, negative = inhibition in experiment [3] and in experiment [7] were -1.78% (inactive) and -0.37% (inactive), respectively. Besides, the results for the max response in experiment [7] (setting [12]) and in [7] (setting [13]) were 8.14% and 6.97%, respectively.
`CC[C@H](CO)NCCN[C@@H](CC)CO`: the compound was classed as inactive in experiment [1], in [4], in [6] and in experiment [9]. Besides, the Potency result (in experiment [2]; in [8]; in [10]; with 3D7; in the experiment on C2A; in the experiment with CP217) was “inactive” each time. Further, the Potency result in the experiment on CP250, in the experiment with FAB9, in the experiment with JCK and with PC49 was “inactive” each time. In addition, the results for the activity change, negative = inhibition in experiment [3] and in [7] were -11.9% (inactive) and -0.966% (inactive), respectively. Besides, the results for the max response in [7] (setting [12]) and in [7] (setting [13]) were 4.79% and 4.52%, respectively. Also, the activity, negative = inhibition is -3.07% (inactive) in experiment [11] (parasite line A) and 5.7% (inactive) in experiment [11] (parasite line B).
In the case of `NC(=O)c1cc[n+](CC2=C(C(=O)[O-])N3C(=O)[C@@H](NC(=O)Cc4cccs4)[C@@H]3SC2)cc1`, the compound was called inactive in [1], in experiment [4], in experiment [6] and in experiment [9]. Besides, the Potency result (in experiment [2]; in [8]; in experiment [10]; in the experiment on 3D7; in the experiment with C2A; with CP217) was “inactive” each time. Also, the Potency entry in the experiment on CP250, in the experiment with FAB9, in the experiment with JCK and in the experiment with PC49 was “inactive” throughout. For the same compound, the activity change, negative = inhibition in [3] is -11% (inactive); in [7] it was -1.16% (inactive). Also, the max response is -15% in experiment [7] (setting [12]) and -16.9% in [7] (setting [13]). Further, the values for the activity, negative = inhibition in experiment [11] (parasite line A) and in experiment [11] (parasite line B) were -3.3% (inactive) and 1.86% (inactive), respectively.
Regarding `NC(=O)c1ccc[n+]([C@@H]2O[C@H](COP(=O)([O-])OP(=O)(O)OC[C@H]3O[C@@H](n4cnc5c(N)ncnc54)[C@@H](O)[C@@H]3O)[C@@H](O)[C@@H]2O)c1`, the call in experiment [1], in [4] and in [6] was inactive. The Potency entry (in experiment [2]; in experiment [5]; in experiment [8]; in [10]; in the experiment on 3D7; in the experiment with C2A) was “inactive” each time. Moreover, the Potency entry in the experiment with CP217, with CP250, in the experiment on FAB9, in the experiment on JCK and in the experiment with PC49 was “inactive” each time. In addition, the activity change, negative = inhibition is 1.83% (inactive) in experiment [3] and -1.1% (inactive) in experiment [7]. In addition, the max response in experiment [7] (setting [12]) is -9.17%; in experiment [7] (setting [13]), -22.7%. For the same compound, the figures for the activity, negative = inhibition in [11] (parasite line A) and in experiment [11] (parasite line B) were 0.56% (inactive) and 2.43% (inactive), respectively.
